In the library only some 19% were active in any assay of this set; here they are far more common.
IL1B secr inh – blocks inflammasome-driven IL-1 beta release; THP-1 LPS/ATP IL-1B secretion, AlphaLISA, 16 h; active compounds read low; 4.7% of 360,000 active; activity change, % at 57.5 µM; AID 743279; in the data active = activity change below about -50%; inconclusive = mostly about -30% to -49%; note: % is set by controls: 0 for no effect and ±100 for the full control effect
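Secreted IL-1B measured by AlphaLISA bead assay after 16 h compound exposure of THP-1 cells; compounds (final up to 57.5 uM) added 1 h before LPS (250 ng/mL) and ATP (1.25 mM) stimulation; lower signal means less secretion.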
ASM inhibitor – blocks human secretory acid sphingomyelinase; Potency, µM (series often up to 57.5 µM), without a hit: top-dose activity change, negative = inhibition, usual class: inhibitors; 0.006% of 340,000 active; placental ASM, HMU-PC fluorogenic substrate, 60 min; note: potency is the fitted concentration of half-maximal effect
Target sequence (P17405 47-631 limits assumed): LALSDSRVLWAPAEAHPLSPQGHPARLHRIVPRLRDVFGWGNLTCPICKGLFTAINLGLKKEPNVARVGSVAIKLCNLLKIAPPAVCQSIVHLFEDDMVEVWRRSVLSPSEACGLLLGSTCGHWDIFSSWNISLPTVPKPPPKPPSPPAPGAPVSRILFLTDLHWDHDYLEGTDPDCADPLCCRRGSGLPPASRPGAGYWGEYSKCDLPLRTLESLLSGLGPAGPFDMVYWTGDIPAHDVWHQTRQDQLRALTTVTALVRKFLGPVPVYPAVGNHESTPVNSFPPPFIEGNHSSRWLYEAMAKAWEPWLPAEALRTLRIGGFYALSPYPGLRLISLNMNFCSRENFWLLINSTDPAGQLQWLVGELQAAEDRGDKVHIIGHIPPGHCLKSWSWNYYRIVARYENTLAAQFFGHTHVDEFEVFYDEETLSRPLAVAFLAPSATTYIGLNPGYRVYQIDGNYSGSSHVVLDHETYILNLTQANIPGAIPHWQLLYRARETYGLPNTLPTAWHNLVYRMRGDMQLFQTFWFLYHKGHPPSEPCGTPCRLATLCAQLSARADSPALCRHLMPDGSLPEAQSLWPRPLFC
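Fluorogenic HMU-PC substrate (9 uM final) is turned over by placental ASM in 60 min at 37 C after a 10 min compound preincubation. Reaction ended by alkaline stop (pH 10), with fluorescence read at 386/447 nm.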
DT40 TDP1 no CPT – qHTS for Inhibitors of human tyrosyl-DNA phosphodiesterase 1 (TDP1): qHTS in cells in absence of CPT. DT40 Tdp1-/- hTDP1 cells, no CPT, ATP luminescence, 48 h. Potency, µM (highest dose often 46.2 µM), without a hit: at the highest dose activity change, negative = growth inhibition, hits mostly inhibitors. 15% of 420,000 active; note: potency is the fitted concentration of half-maximal effect; % is set by controls: 0 for no effect and ±100 for the full control effect; nearly all actives have a fitted effect of over 55% in size
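Stably hTDP1-transfected Tdp1-null chicken DT40 cells were treated with library compounds minus camptothecin and grown for at least 48 hr at 37 °C, after which cellular ATP was quantified by luminescence.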
TGFb inhibitor – TGF-b pathway inhibition. 1.2% of 410,000 active. Potency, µM (titrated, usually from 46.1 µM), for the others: top-dose activity, negative = inhibition, actives largely listed as inhibitors. HepG2 CAGA-GFP TGF-b/SMAD3 reporter, GFP fluorescence, 18 h; TGF-beta stimulated, 500 pg/mL final. AID 588855; note: potency is the fitted concentration of half-maximal effect; % is set by controls: 0 for no effect and ±100 for the full control effect; nearly all actives have a fitted effect of over 65% in size
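HEPG2 CAGA-GFP cells (1000/well, DMEM with 1% FBS) were pre-incubated 2 h at 37 degrees C, given compound by pin tool, then stimulated with TGF-beta at 500 pg/mL final for 18 h before per-cell GFP fluorescence imaging.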
DT40 TDP1 CPT – growth inhibition of DT40 Tdp1-/-;hTDP1 cells with camptothecin (screen for TDP1 inhibitors). chicken DT40 Tdp1-/-;hTDP1 cells + 20 nM CPT, ATP luminescence, 48 h. 12% of 420,000 active. AID 686979. Potency, µM (top dose mostly 46.2 µM), without a hit: at the highest dose activity change, negative = growth inhibition, hits mostly inhibitors; note: potency is the fitted concentration of half-maximal effect; % is set by controls: 0 for no effect and ±100 for the full control effect; nearly all actives have a fitted effect of over 55% in size
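Cell growth measured by CellTiter-Glo luminescence after a minimum 48 h, 37 C compound exposure with 20 nM CPT in Tdp1-knockout DT40 cells stably expressing hTDP1, seeded 400/well; qHTS titration format.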
HepG2 viability – kills HepG2 cells in TGF-b inhibitor counter-screen | 0.76% of 410,000 active | HepG2 CAGA-GFP viability, ATP luminescence, 18 h | Potency, µM (titrated, usually from 46.1 µM), for inactives: at the highest dose activity change, negative = cytotoxicity, actives largely listed as cytotoxic; note: potency is the fitted concentration of half-maximal effect
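HepG2 CAGA-GFP cells (1000/well, DMEM with 1% FBS) received compound, then TGF-beta at 500 pg/mL final, and were incubated 18 hours at 37 degrees C. Viability was read by CellTiter-Glo luminescence. Media-only wells were set as complete cell-killing and DMSO as no toxicity.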
Numbers without * were called inactive; i = inactive; u = inconclusive; x = no result shown. Unless noted, calls come from the whole dose curve; as a rule, active = well fitted curve in the direction sought with a large enough effect; inconclusive = small, poorly fitted or top-dose-only effect, or another doubt; inactive = no such curve, though single readings can be large; an effect the other way counts as inactive or inconclusive.

SMILES | IL1B secr inh | ASM inhibitor | DT40 TDP1 no CPT | TGFb inhibitor | DT40 TDP1 CPT | HepG2 viability
Cc1cc(Oc2ncccc2[N+](=O)[O-])c2cc(Cl)ccc2n1 | u | -1% | u | -6% | u | -8%
CCOC(=O)N1CCN(C(=O)Nc2ccc3nc(C)sc3c2)CC1 | -1 | 6% | 0% | -6% | -12% | -9%
O=[N+]([O-])c1cc([N+](=O)[O-])c2c(=Nc3ccccc3)n(-c3ccccc3)n(O)c2c1 | -25 | -3% | 10µM* | u | 3.3µM* | -17%
Cc1ccc(-n2c(SCc3ccccc3)nc3c([nH]c4ccccc43)c2=O)cc1 | x | x | -5% | 2% | -26% | -1%
O=C(Oc1cccc(Nc2ncnc3ccccc23)c1)c1cccnc1 | 36 | 4% | -10% | 3% | u | 0%
COc1ccc(-c2ccc(SCC(=O)NCc3ccc4c(c3)OCO4)nn2)cc1OC | -95* | -10% | 29µM* | -15% | u | -6%
COc1ccc2nc(NC(=O)Nc3ccccc3OC)sc2c1 | -7 | -17% | 5.2µM* | -7% | 9.2µM* | -1%
CCCCOc1ccc(C(=O)N/C(=C\c2ccc(Br)cc2)C(=O)NC2CCCCC2)cc1 | x | x | u | 0% | 5.2µM* | -1%
CCCCn1c(SCC(=O)NC2CCCC2)nnc1-c1ccco1 | -7 | 9% | -6% | 0% | 1% | -10%
COc1ccc(C(=O)N2c3ccccc3C=CC2C#N)cc1 (stereo not drawn) | 33 | -1% | u | -14% | -23% | -1%
COc1ccc(C(O)c2ncc(-c3ccccc3OC)[nH]2)cc1 (stereo not drawn) | -8 | x | -5% | 23% | u | -7%
CCOC(=O)c1ccc(NC(=O)CSC(=S)N2CCOCC2)cc1 | 7 | 0% | u | -18% | u | -8%
CCN(CC)CC(O)Cn1c(C)c(-c2ccccc2)c2cc([N+](=O)[O-])ccc21 (stereo not drawn) | -77* | -11% | 9.2µM* | u | 21µM* | -103%
Cc1cccc(OCC(=O)Nc2ccc3c4c(cccc24)CC3)c1C | 33 | 0% | 8.2µM* | 1% | 12µM* | -14%
COc1cc2c(cc1OC)CN(C(=O)c1cc(C3CC3)nn1-c1ccccc1)CC2 | -55* | 0% | u | -23% | 18µM* | -29%
Nc1nc(CCl)nc(Nc2cccc3ccccc23)n1 | -100* | 5% | 3.3µM* | 11µM* | u | 13µM*
O=[N+]([O-])c1ccc(F)c(CN2CCN(c3ncc(Cc4ccccc4)cn3)CC2)c1 | 32 | x | 21µM* | x | u | x
c1ccc(C[C@H]2CN=C(Nc3ccccc3)N2CCCC2CCCCC2)cc1 | -17 | -4% | 16µM* | 4% | u | -36%
CCc1ccc(NC(=O)CSc2cn(CC(=O)N3CCOCC3)c3ccccc23)cc1 | x | x | u | 0% | -5% | -24%
CN(C)c1nc(/C=C(\C#N)C(N)=O)c(Cl)n1-c1ccc(F)cc1 | -98* | -4% | 21µM* | -6% | 16µM* | 3%
COc1ccc(NC(=O)CSCC(=O)Oc2c(OC)cccc2OC)cc1 | 13 | 1% | 1% | 7% | 2% | 4%
Cc1ccc(S(=O)(=O)Nc2ccccc2F)cc1C(=O)N1CCN(c2ccccc2O)CC1 | 24 | -2% | -10% | -22% | -15% | -11%
COc1cc(/C=N/NC(=O)c2cc(-c3ccco3)nc3ccccc23)cc(OC)c1O | 29 | 3% | u | -10% | 10µM* | -19%
Cc1ccc(NC(=O)c2oc3ccc4c(c3c2C)C(=O)CC(C)(C)O4)c(C)c1 | x | x | u | u | u | -26%
O=C(CC12CC3CC(CC(C3)C1)C2)NCC(c1ccc(F)cc1)N1CCOCC1 (stereo not drawn) | 6 | -1% | u | -24% | 26µM* | -13%
O=C1CN(C(=O)COc2ccc([N+](=O)[O-])cc2Cl)c2ccccc2N1 | -21 | -5% | 3% | -2% | -4% | -2%
